Compounds with a hit are over-represented: about 2.4% of the library has one in this group of screens.
D2 PAM-1: potentiates the human D2 dopamine receptor allosterically. P14416. DiscoveRx D2 beta-arrestin cells, luminescence, 90 min; 100% = 57 uM dopamine signal. potentiation, % (no concentration beside the values). hit rate 0.23% among 360,000; in the data active = potentiation above about 50%
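D2 cells co-treated with compound plus 50 nM dopamine (EC20) for 90 min at 37 deg C to detect potentiation. Beta-arrestin recruitment was read as enzyme-fragment luminescence after 1 h at ambient temperature. Full response was set by 57 uM dopamine.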
D2 antag: antagonists of human D2 dopamine receptor; inhibition, % at 10 µM; hit rate 2% among 340,000; P14416; AID 485344; HEK293 TREx D2 cells, calcium flux, dopamine EC80; in the data active = inhibition above about 30%; inactive = below that, where a call was filed; note: 0% is about no effect
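In this primary screen, negative modulation is detected by tracking calcium flux after an EC80 dopamine challenge in inducible HEK293 T-REx D2 cells preexposed to test compound for 180 s.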
D2 ag-1: agonists of human D2 dopamine receptor (beta-arrestin); P14416; DiscoveRx PathHunter D2 beta-arrestin, luminescence, 90 min; 100% = 57 uM dopamine signal; activation, % (no concentration beside the values); hit rate 0.084% among 360,000; AID 624465; in the data active = activation above about 40%
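DiscoveRx PathHunter D2 beta-arrestin cells (2,100/well) attached overnight, then compound-stimulated 90 min at 37 C in HBSS/10 mM HEPES/0.1% Tween-20 buffer; beta-galactosidase complementation read by luminescence after 1 h at ambient temperature. Dopamine 57 uM final (EC100) as control.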
D2 PAM-2: positive allosteric modulators of human D2 dopamine receptor. P14416. HEK293 T-REx D2, calcium flux, EC20 dopamine potentiation. potentiation, % at 10 µM. hit rate 0.34% among 340,000;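 active = potentiation over 3 SD above the plate norm, cut at about 30% in these data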; note: 0% is about no effect
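Primary screen. Calcium kinetics in induced HEK293 T-REx D2 cells: compound pre-addition 180 s, EC20 dopamine, 180 s more.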
D2 ag-2: D2 dopamine receptor (human) agonism. P14416. HEK293 T-REx D2 cells, calcium flux agonist mode. activation, % at 2 µM. hit rate 0.53% among 340,000;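 active = activation over 3 SD above normal in the single-dose calcium agonist read, cut at about 30% in these data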; note: 0% is about no effect
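In this primary screen, compounds producing a positive calcium signal within 180 s of addition to tetracycline-induced, force-coupled HEK293 Trex D2 cells are flagged; cells are dye-loaded with a no-wash calcium kit beforehand.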
B2AR arrestin: recruits beta-arrestin to the human beta2-adrenergic receptor; beta-arrestin recruitment to beta2AR, cell-based reporter; Potency, µM (top dose mostly 46.1 µM), for inactives: at the top dose activation, most hits filed as activators; hit rate 0.02% among 330,000; active = well fitted activation curve with a large enough effect;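 note: potency is the fitted concentration of half-maximal effect; 0% = DMSO controls and full agonism = EC100 isoproterenol or metaproterenol; nearly all actives have a fitted effect of over 65% in size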
Target sequence (P07550 whole entry, looked up): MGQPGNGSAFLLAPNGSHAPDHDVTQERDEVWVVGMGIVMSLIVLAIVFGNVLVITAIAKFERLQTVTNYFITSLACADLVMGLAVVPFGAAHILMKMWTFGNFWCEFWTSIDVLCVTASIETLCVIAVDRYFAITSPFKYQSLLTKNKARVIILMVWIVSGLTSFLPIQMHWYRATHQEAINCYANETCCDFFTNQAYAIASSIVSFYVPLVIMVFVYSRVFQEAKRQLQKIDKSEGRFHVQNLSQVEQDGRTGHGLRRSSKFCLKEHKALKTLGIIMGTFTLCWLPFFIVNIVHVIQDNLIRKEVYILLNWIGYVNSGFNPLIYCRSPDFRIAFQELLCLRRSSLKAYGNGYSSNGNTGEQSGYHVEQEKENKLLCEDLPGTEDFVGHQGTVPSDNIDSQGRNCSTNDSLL
An asterisk follows results filed as active; ? = inconclusive; . = not tested or not shown; ! = not active in a repeat.

SMILES	D2 PAM-1	D2 antag	D2 ag-1	D2 PAM-2	D2 ag-2	B2AR arrestin
CCCn1nnnc1NCc1ccc(N(C)C)cc1	-3	-1	-3	-3	0	-1%
CC(=O)Oc1ccc2oc(=O)c3c(c2c1)CCCN3C(=O)CN1CCOCC1	-5	15	0	.	0	0%
O=C(O)CCCN1C(=O)C2C3C=CC(C2C1=O)C1C(=O)N(CCCC(=O)O)C(=O)C31 (stereo not drawn)	-1	-13	0	8	0	0%
O=C(CSc1nc2c(c(=O)n1-c1ccccc1)SCC2)N1CCN(c2ccccc2)CC1	8	22	2	11	-2	-1%
CN(C)c1ccc(/C=C/C(=O)c2ccc(O)cc2)cc1	0	.	4	.	.	.
Cc1ccc(C(=O)O/N=C(\N)c2ccccn2)cc1	4	12	0	-15	0	0%
CCOC(=O)C1(C)CCN1C(=O)c1cc(OC)c(OC)c(OC)c1 (stereo not drawn)	1	.	-7	.	.	.
CCC(C)NCCOc1cccc(Br)c1 (stereo not drawn)	-34	45*	1	-17	-1	-3%
COc1ccc(Cl)cc1C(=O)O/N=C(\N)c1ccccn1	63*!	27	?	-2	0	-1%
CC(C)NCCCOc1ccc(Cl)cc1Br	-47	-12	-7	8	-1	0%
O=C1N[C@@H](c2ccccc2)COC(=O)[C@@H](Cc2ccc(F)cc2)CC/C=C/C[C@H]1CC(=O)N(CCO)Cc1ccccc1	.	.	8	.	.	-1%
O=C(/C=C/c1ccc(Cl)cc1)NC(=S)Nc1ccc(CN2CCOCC2)cc1	-21	0	1	-22	35*	-1%
NCCCC[C@H]1CNC(=S)N1CCc1cc(C(F)(F)F)cc(C(F)(F)F)c1	3	-3	-1	-3	0	0%
COc1ccc(C(=O)n2nc(-c3ccc(OC)cc3)nc2N)cc1	-1	0	-1	12	0	0%
COCCNc1nc(CSc2ccccc2)nc2sc(C)c(C)c12	-3	-8	1	1	0	0%
NC(=O)c1nn(CC(=O)Nc2cccc(S(=O)(=O)N3CCCCCC3)c2)c(=O)c2ccccc12	-4	-9	9	21	1	0%
COc1ccc(NC(=O)N(C2CCCCC2)C2CCN(C(C)C)CC2)c(OC)c1	11	50*	1	.	1	0%
CCN1CCN(c2nc(Nc3ccccc3)nc(N)c2[N+](=O)[O-])CC1	-35	84*	-7	-20	-2	0%
Cc1cc(NC(=O)CCN2CCC(C)CC2)ccc1Br	-66	39*	-3	-11	1	0%
COc1ccc(C2OC[C@H]3O[C@H](O)[C@H](NC(C)=O)[C@@H](O)[C@@H]3O2)cc1 (stereo partly drawn)	8	53*	7	1	2	0%
COc1cccc(/C=N/NC(=O)CN2CC(c3ccccc3)CC2=O)c1OC (stereo not drawn)	-15	38*	-6	-28	-1	-1%
CCCCn1c(=NC(=O)C(C)(C)Oc2ccc(Cl)cc2)c(C(=O)OCC)cc2c(=O)n3ccccc3nc21	.	.	.	-5	1	.
Cc1ccc(NC2=Nc3ccccc3CC2)cc1	-56	61*	-5	-27	1	0%
Cc1ccc2c(C)c(C(=O)Nc3c(C)n(C)n(-c4ccccc4)c3=O)oc2c1C	26	-7	45*	7	14	-1%
CCC(C)NC(=O)c1ccc(NC(=O)C2=C(C)OCCS2)cc1 (stereo not drawn)	-5	44*	-4	-6	0	-1%
SMILES	D2 PAM-1	D2 antag	D2 ag-1	D2 PAM-2	D2 ag-2	B2AR arrestin
O=C1N/C(=C/c2ccc(N3CCCC3)cc2)C(=O)N1c1ccccc1	-3	2	-2	3	1	1%
CCN(CC)c1ccc(CN(C(=O)c2cccs2)C2CCS(=O)(=O)C2)cc1 (stereo not drawn)	-14	30*	-5	9	0	0%
OC1(c2ccc(Br)cc2)CCN(Cc2cccc(Br)c2)CC1	-82	103*	1	-42	0	-1%
CCOC(=O)N1CCN(C2CCCN(C(=O)c3ccccc3SC)C2)CC1 (stereo not drawn)	-6	5	-2	-13	4	0%
COc1ccccc1OC(=O)C1CC(=O)N(c2ccc(Cl)cc2)C1 (stereo not drawn)	10	0	1	34*	-2	0%
CCSc1nnc(NC(=O)C2CCCCC2C(=O)OCC(F)(F)C(F)F)s1 (stereo not drawn)	-5	-7	-1	20	-2	0%
COc1ccccc1NC(=O)Cn1c(O)c(N=NC(=O)c2ccccc2O)c2ccccc21	9	55*	?	-4	4	0%
CCOC(=O)N1CCN(Cc2ccccn2)CC1	-3	14	-1	44*	0	.
Cc1cc(Cl)c2oc(C(=O)N(C)C3CCOC3)c(C)c2c1 (stereo not drawn)	-14	-7	-2	88*	0	0%
COC(=O)c1scc(-c2ccc(C)cc2)c1S(=O)(=O)Nc1ccc(NC(C)=O)cc1	.	.	.	9	0	.
Cc1ccc(C(=O)O/N=C(\N)Cc2cccs2)cc1[N+](=O)[O-]	29	5	?	11	0	0%
O=C1/C(=C/c2ccc(Cl)cc2)SC(=S)N1CCC(=O)N1CCCCC1CCO (stereo not drawn)	-12	31*	4	8	0	0%
Cc1ccc(NC(=O)CN(C)C(=O)CSc2ncc(C(F)(F)F)cc2Cl)cc1	-23	93*	-3	-25	-1	1%
COc1ccc(CC(=O)NNC(=O)c2cc(C)oc2C)cc1OC	-33	32*	-6	-4	1	0%
COc1cccc(C(=O)NCC2CCCN(C3CCCCC3)C2)c1OC (stereo not drawn)	1	57*	0	-17	1	0%
O=c1[nH]cc(NCc2ccccc2)c(=O)[nH]1	-10	.	0	.	.	.
Nc1nc(NCc2ccco2)nc(N2CCN(Cc3ccccc3)CC2)c1[N+](=O)[O-]	-26	89*	-3	-15	0	0%
CC(C)(C)N(Cc1ccccc1)C(=O)CSc1nnc(CNc2ccc(F)cc2)o1	-4	32*	-3	11	0	.

Assay outcomes: PubChem BioAssay, National Center for Advancing Translational Sciences (NCATS)
